Laboratory results: the supplement of paper PMC10849652
About 7,900 targets were measured; listed, in parts, are those with a hit and a random draw of the rest. About 0.6% of all pairs of compound and target were hits.

What was measured:
Test in all cases: log2 fold change, soluble protein after heating vs DMSO (PISA); higher = thermal stabilisation; K562 cells, 10 uM, 30 min; active = over 0.2 and 3.5 SD of the protein, either way, in both replicates (recomputed)
erlotinib = compound: C#Cc1cccc(Nc2ncnc3cc(OCCOC)c(OCCOC)cc23)c1 [erlotinib]
Outline: (§1)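 Soluble protein was defined as the supernatant after 21,000xg for 90 min. It came from K562 cells at 2×10^6 cells/mL given 10 μM compound for 30 min, heated in aliquots for 3 min across 48°C-58°C, pooled, and extracted in PBS with 0.5% NP-40 at 4°C, and was quantified by TMTpro 16plex LC-MS/MS with equalised channel sums. Thermal stability against control samples, from duplicates, is reported as log2 fold change.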

[1] = compound: C/C(=N\NC(=O)C1=CC(=CC=C1)S(=O)(=O)N2CCOCC2)/C3=C(C=CC(=C3)Cl)O
Outline: as §1

[2] = compound: C1=CC(=C(C=C1Cl)C2=NC3=NC=CN=C3C(=N2)NC4=CC=NC=C4)F
Outline: as §1

[3] = compound: C1=CC(=CC=C1C2=NC3=C(N2)C=C(C=C3)C(=O)N)OC4=CC=C(C=C4)Cl
Outline: as §1

[4] = compound: C1=CC2=C(C=CC(=C2)/C=C\3/C(=O)NC(=NCC4=CC=CS4)S3)N=C1
Outline: as §1

[5] = compound: C1=CC2=NC=CN=C2C=C1/C=C/3\C(=O)NC(=O)S3
Outline: as §1

[6] = compound: C1=CC=C2C(=C1)C3=NNC4=CC=CC(=C43)C2=O
Outline: as §1

[7] = compound: C1CCN(C1)C(=O)NC2=CC=CC(=C2)NC3=NC=C(C(=N3)NCCC4=CN=CN4)Br
Outline: as §1

[8] = compound: C1CN(CCC1(CC2=CC=C(C=C2)Cl)N)C3=NC=NC4=C3C=CN4
Outline: as §1

[9] = compound: C1=CC=C(C=C1)C2=NC(=C(N2)C3=CC=NC=C3)C4=CC(=C(C=C4)Cl)O
Outline: as §1

Measured: log2 fold change

SRSF6 (UniProt Q13247)
inactive: erlotinib 0.084 | [1] 0.096 | [2] -0.072 | [3] 0.062 | [4] -0.325 | [5] 0.079 | [6] -0.251 | [7] 0.09 | [8] -0.154

TBP (UniProt P20226)
Chain of UniProt P20226 (P20226 whole entry, looked up): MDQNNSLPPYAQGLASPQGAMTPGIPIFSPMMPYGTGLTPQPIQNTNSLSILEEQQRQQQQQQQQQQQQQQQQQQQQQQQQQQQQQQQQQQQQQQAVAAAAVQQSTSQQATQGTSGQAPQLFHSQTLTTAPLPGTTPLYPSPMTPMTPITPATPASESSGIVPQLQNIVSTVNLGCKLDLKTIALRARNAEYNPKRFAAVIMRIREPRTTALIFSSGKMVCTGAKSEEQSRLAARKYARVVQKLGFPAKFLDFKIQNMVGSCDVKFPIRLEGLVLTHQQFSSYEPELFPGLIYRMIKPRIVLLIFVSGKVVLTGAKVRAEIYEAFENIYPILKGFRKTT
inactive: [1] -0.016 | [2] 0.027 | [4] 0.073 | [5] 0.041 | [9] 0.012 | [6] -0.058 | [7] 0.018 | [8] 0.157

SP2 (UniProt Q02086)
Chain of UniProt Q02086 (Q02086 whole entry, looked up): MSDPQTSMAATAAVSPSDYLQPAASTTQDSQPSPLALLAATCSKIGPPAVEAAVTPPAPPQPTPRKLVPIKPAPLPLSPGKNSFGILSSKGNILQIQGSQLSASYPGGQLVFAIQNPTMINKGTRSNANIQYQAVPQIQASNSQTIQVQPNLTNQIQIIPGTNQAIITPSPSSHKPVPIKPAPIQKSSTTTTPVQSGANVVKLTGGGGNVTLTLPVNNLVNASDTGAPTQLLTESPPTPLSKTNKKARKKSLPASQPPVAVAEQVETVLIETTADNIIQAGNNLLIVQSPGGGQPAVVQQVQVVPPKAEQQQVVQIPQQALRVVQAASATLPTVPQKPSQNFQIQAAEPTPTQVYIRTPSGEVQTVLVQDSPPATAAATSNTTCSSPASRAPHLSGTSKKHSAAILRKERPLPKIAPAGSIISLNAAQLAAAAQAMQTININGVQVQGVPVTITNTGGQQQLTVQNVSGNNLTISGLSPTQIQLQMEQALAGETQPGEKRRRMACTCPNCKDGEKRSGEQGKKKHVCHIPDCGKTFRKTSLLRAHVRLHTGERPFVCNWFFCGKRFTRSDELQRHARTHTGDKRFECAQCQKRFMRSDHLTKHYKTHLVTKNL
inactive: [1] 0 | [4] 0.229 | [6] 0.095

TENT5C (UniProt Q5VWP2)
inactive: erlotinib -0.117 | [3] 0.087 | [5] 0.023 | [9] -0.104 | [7] -0.025 | [8] -0.017

SLC46A1 (UniProt Q96NT5)
inactive: erlotinib 0.094 | [1] -0.017 | [3] -0.054 | [4] -0.042 | [6] 0 | [7] -0.193 | [8] 0.091

TAOK2 (UniProt Q9UL54)
Chain of UniProt Q9UL54 (Q9UL54 whole entry, looked up): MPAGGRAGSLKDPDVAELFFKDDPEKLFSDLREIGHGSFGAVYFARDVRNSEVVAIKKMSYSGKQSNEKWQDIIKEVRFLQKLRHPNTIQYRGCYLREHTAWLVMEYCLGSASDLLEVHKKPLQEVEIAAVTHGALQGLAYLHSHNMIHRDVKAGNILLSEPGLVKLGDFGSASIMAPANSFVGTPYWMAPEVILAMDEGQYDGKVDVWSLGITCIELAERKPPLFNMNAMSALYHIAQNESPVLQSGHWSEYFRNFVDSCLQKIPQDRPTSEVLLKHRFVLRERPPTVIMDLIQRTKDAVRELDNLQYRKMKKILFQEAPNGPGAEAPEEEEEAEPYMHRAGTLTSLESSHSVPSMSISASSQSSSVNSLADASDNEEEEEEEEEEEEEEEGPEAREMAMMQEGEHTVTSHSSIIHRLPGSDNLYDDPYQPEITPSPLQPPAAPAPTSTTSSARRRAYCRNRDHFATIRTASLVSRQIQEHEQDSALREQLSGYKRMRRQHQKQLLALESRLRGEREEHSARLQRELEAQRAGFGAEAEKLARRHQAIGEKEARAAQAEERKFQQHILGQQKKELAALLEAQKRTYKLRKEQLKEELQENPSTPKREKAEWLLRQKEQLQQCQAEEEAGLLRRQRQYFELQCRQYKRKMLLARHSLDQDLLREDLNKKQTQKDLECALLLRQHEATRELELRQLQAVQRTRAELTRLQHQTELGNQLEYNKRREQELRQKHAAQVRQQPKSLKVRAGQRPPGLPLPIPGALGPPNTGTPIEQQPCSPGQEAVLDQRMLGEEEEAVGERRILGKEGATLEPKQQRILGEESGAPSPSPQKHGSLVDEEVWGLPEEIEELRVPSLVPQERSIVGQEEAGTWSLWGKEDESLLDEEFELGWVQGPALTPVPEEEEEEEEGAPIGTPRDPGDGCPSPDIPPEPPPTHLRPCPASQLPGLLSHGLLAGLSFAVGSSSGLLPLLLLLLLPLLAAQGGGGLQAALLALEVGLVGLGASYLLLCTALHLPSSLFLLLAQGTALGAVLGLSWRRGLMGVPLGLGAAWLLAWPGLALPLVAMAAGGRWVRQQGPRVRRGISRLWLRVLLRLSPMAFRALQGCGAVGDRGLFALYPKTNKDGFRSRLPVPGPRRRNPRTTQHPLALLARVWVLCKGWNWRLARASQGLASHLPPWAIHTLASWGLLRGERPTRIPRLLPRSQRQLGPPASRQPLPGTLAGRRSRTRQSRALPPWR
inactive: erlotinib -0.043 | [2] -0.019 | [3] 0.156 | [9] 0.029 | [7] -0.014 | [8] 0.029

SSBP4 (UniProt Q9BWG4)
inactive: erlotinib 0.08 | [1] 0.076 | [3] 0.043 | [4] -0.054 | [5] -0.056 | [9] -0.052 | [6] -0.099 | [7] 0.022 | [8] -0.024

TACC2 (UniProt O95359)
Chain of UniProt O95359 (O95359 whole entry, looked up): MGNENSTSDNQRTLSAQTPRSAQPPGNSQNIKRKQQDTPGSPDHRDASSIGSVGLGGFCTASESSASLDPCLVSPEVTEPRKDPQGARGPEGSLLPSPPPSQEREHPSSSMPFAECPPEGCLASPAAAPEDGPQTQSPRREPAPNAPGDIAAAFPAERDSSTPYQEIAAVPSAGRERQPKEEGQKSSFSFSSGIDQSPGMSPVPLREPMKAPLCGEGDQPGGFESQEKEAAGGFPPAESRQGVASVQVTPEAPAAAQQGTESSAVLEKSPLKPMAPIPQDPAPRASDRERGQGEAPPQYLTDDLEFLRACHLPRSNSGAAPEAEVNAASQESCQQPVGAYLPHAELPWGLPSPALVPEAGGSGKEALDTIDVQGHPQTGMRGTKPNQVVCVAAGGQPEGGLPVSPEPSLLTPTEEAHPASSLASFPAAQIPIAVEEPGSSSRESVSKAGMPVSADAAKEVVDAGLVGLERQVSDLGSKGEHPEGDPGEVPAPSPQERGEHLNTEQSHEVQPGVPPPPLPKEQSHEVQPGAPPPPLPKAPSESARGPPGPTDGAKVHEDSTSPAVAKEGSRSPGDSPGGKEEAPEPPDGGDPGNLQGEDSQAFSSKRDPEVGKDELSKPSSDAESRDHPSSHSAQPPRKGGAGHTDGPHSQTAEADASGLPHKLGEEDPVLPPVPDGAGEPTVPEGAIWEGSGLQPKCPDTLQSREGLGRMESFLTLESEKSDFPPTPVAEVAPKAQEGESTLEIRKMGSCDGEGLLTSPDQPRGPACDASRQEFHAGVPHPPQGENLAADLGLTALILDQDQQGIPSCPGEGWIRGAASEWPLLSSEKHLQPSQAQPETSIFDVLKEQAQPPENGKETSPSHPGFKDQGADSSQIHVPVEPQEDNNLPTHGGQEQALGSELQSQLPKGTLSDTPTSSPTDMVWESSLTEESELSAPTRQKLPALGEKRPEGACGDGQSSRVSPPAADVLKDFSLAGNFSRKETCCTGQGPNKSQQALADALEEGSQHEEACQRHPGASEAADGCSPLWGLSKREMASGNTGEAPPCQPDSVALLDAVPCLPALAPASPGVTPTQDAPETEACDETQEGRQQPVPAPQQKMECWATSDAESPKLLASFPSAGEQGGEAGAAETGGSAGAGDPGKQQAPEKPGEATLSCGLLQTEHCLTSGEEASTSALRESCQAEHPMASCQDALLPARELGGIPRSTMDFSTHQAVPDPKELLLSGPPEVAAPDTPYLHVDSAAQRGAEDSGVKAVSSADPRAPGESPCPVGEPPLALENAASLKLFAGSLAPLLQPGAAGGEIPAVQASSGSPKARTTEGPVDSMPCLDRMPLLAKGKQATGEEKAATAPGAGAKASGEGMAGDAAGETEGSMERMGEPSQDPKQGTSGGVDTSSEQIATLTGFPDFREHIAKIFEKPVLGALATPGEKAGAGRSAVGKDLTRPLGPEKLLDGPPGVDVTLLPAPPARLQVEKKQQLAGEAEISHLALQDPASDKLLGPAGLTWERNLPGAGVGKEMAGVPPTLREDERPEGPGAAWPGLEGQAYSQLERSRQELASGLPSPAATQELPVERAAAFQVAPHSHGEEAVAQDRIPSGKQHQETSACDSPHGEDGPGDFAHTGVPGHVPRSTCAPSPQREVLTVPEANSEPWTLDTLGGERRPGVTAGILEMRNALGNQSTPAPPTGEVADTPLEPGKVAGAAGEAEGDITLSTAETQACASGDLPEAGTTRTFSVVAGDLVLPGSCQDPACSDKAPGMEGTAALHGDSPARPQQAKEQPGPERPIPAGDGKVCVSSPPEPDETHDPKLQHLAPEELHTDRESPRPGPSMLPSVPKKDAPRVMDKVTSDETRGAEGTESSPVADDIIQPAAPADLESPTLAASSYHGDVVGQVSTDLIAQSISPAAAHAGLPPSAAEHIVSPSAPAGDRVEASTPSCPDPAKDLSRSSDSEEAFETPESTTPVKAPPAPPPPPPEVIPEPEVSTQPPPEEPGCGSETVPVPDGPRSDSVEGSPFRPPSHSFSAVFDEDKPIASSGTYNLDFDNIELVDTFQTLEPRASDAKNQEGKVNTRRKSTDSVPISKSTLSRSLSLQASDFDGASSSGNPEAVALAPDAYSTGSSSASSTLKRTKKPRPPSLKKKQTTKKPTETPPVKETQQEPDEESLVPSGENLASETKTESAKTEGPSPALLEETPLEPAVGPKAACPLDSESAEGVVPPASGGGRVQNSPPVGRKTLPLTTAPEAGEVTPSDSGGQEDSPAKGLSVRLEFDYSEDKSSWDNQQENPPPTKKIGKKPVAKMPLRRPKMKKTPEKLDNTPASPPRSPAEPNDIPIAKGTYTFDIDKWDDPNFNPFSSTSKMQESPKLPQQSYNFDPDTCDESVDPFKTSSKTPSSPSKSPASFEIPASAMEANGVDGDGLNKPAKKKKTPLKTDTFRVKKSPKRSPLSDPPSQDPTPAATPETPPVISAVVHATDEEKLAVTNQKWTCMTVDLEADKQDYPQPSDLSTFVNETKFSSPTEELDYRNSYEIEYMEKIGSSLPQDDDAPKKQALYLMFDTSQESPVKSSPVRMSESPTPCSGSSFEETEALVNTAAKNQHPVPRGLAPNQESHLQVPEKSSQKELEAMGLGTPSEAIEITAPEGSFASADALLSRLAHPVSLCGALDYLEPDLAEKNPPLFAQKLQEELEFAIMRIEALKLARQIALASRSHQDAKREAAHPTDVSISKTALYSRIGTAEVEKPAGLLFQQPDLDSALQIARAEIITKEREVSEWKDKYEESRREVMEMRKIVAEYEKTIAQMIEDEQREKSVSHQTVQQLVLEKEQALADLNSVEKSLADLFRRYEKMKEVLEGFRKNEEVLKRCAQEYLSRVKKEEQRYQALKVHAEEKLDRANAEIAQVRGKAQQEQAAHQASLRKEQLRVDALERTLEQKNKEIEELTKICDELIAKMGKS
inactive: erlotinib -0.219 | [1] 0.008 | [3] 0.06 | [4] 0.005 | [5] 0.075 | [9] -0.128 | [6] 0.014 | [7] 0.014 | [8] -0.026
